The values that follow come from the OligoGym collection.
Also: reference of the scale not given here.

The target of one test is PCDH11X. Briefly: pooled miR-30 sensor sort-seq; sequence = guide strand. The following applies: shRNA.
As to TTAAGCAGCAAGTTCTTAGGGG, the sensor-assay potency score (higher = more potent) came to 0.683.
The sequence ATCAGTAACACTCACTTGCAAA gave a sensor-assay potency score (higher = more potent) of -1.63.
On to TTTTCTGGCATTTCTTCTCGGA, for which the sensor-assay potency score (higher = more potent) is -0.435.
As to TTCAGTGCTTTTGCGCACCAGT, the sensor-assay potency score (higher = more potent) was -0.711.
For TAACTACTTTGATTGAACGTAT, the sensor-assay potency score (higher = more potent) was -0.315.
Still for that read-out and setting: next, TGTATCAGTAACACTCACTTGC: 0.683; TTGATCTTAGCATTAGGCCCAC: -0.682.
TTGTAGGACTACATACATCATA registered a sensor-assay potency score (higher = more potent) of -0.797.
Sequence TTGAACTGCATAGCAGTTGTCA showed a sensor-assay potency score (higher = more potent) of -0.535.
In the case of AATAGTGACAAAATTAAGCAGC, the sensor-assay potency score (higher = more potent) is -0.804.
As for TTTACTTTCATCACGTAGGTAT, the sensor-assay potency score (higher = more potent) turned out to be 0.803.

A further test concerns the target PCDHA4. The test is described as above. As to conditions: shRNA.
Sequence TTCTACTTCCACAATAACTCTA came in with a sensor-assay potency score (higher = more potent) of 0.0225.
On the same count and under the same terms, with TCTCTGTCTAAAGATTTCCGTA the figure was -0.816; with TTGTGTTGCTGGGAACACCGGC, -0.469.
On to ATGTCTTTGTCGGACACGCTGA, for which the sensor-assay potency score (higher = more potent) is -1.17.
In turn, TTAAGTTTAATTACCAATGTTC displayed a sensor-assay potency score (higher = more potent) of -0.347.
With TTTGTCGGACACGCTGATCAGG, the sensor-assay potency score (higher = more potent) was -0.74.
Consider TTTTCTAGTAATCTCACCTTAT, for which the sensor-assay potency score (higher = more potent) was -0.448.
Take TTGGATTTCACATTTGGCGAAA: the sensor-assay potency score (higher = more potent) is -0.705.
